Calls of active or inactive are those of the source. Rule for the calls: active = hit-call score of the fitted dose curve at least 0.9, where 1 is the maximum; inactive = score below 0.9.
Key:
[1] = read-out: TIMP metallopeptidase inhibitor 1 (TIMP1), TIMP1 (gene 7076); experiment: BSK_hDFCGF_TIMP1: BioMAP Diversity Plus: hDFCGF Assay for TIMP metallopeptidase inhibitor 1 (TIMP1) Biomarker Activity (AID 2283062); details: primary human foreskin fibroblasts; actives raise or lower the signal
In short: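 Human foreskin fibroblast primary cultures dosed for 24 h; secreted/surface TIMP-1 quantified by ELISA. Bidirectional curve fitting against DMSO baseline; cytotoxicity tracked in parallel cultures by SRB total-protein staining.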

[2] = read-out: Monokine induced gamma interferon (MIG), CXCL9 (gene 4283); experiment: BSK_hDFCGF_MIG: BioMAP Diversity Plus: hDFCGF Assay for Monokine induced gamma interferon (MIG) Biomarker Activity (AID 2283063); details: primary human foreskin fibroblasts; actives raise or lower the signal
In short: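 MIG/CXCL9 measured by ELISA 24 h after dosing primary human skin fibroblasts. Activity fitted in both directions against DMSO controls. Cytotoxicity was checked in parallel cultures by SRB staining read at 560 nm.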

[3] = read-out: Matrix Metallopeptidase 1 (MMP1), MMP1 (gene 4312); experiment: BSK_hDFCGF_MMP1: BioMAP Diversity Plus: hDFCGF Assay for Matrix Metallopeptidase 1 (MMP1) Biomarker Activity (AID 2283064); details: primary human foreskin fibroblasts; actives raise or lower the signal
In short: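 ELISA read-out of MMP1 from human foreskin fibroblasts (primary skin cells), 24 h post-dose. Gain or loss of signal was fitted bidirectionally versus DMSO negative control; cytotoxicity was checked by SRB in parallel cultures.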

[4] = read-out: Vascular cell adhesion molecule 1 (VCAM1), VCAM1 (gene 7412); experiment: BSK_hDFCGF_VCAM1: BioMAP Diversity Plus: hDFCGF Assay for Vascular cell adhesion molecule 1 (VCAM1) Biomarker Activity (AID 2283065); details: primary human foreskin fibroblasts; actives raise or lower the signal;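 note: VCAM-1 protein level quantified by ELISA after 24 h chemical exposure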
In short: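 Human foreskin fibroblast primary cells dosed with chemical, VCAM-1 measured by ELISA at 24 h. Bidirectional curve fitting relative to DMSO as negative control/baseline.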

[5] = read-out: Plasminogen activator inhibitor-1 (PAI1), SERPINE1 (gene 5054); experiment: BSK_hDFCGF_PAI1: BioMAP Diversity Plus: hDFCGF Assay for Plasminogen activator inhibitor-1 (PAI1) Biomarker Activity (AID 2283066); details: primary human foreskin fibroblasts; actives raise or lower the signal
In short: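 ELISA readout of PAI-1 from primary human skin fibroblast cultures, 24 h after compound addition. Gain or loss of signal was fitted bidirectionally against DMSO baseline.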

[6] = read-out: Intercellular Adhesion Molecule 1 (ICAM1), ICAM1 (gene 3383); experiment: BSK_KF3CT_ICAM1: BioMAP Diversity Plus: KF3CT Assay for Intercellular Adhesion Molecule 1 (ICAM1) Biomarker Activity (AID 2283067); details: primary human keratinocytes with fibroblasts; actives raise or lower the signal
In short: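 Human keratinocyte–foreskin fibroblast co-culture was treated for 24 h. Cell-surface ICAM-1 was quantified by ELISA, fitted bidirectionally relative to DMSO. Cytotoxicity was checked in parallel cultures by SRB total-protein staining.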

[7] = read-out: Interferon-gamma inducible Protein 10 (IP10), CXCL10 (gene 3627); experiment: BSK_KF3CT_IP10: BioMAP Diversity Plus: KF3CT Assay for Interferon-gamma inducible Protein 10 (IP10) Biomarker Activity (AID 2283068); details: primary human keratinocytes with fibroblasts; actives raise or lower the signal
In short: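 ELISA read-out of IP-10 after 24 h chemical dosing of human skin primary co-culture (keratinocytes, foreskin fibroblasts). Gain or loss of signal relative to DMSO, bidirectional curve fit.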

[8] = BSK_KF3CT_SRB: Viability Assessment in the BioMAP Diversity Plus: KF3CT Assay (AID 2283069); details: primary human keratinocytes with fibroblasts;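 note: total protein by sulforhodamine B staining as a cytotoxicity measure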
In short: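 SRB read-out at 560 nm (0.1% stain, TCA-fixed cells) gauges overt cytotoxicity in a human skin keratinocyte–fibroblast co-culture 24 h post-dosing. Signal change was fitted bidirectionally relative to DMSO control.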

[9] = read-out: Interleukin-1 alpha (IL1a), IL1A (gene 3552); experiment: BSK_KF3CT_IL1a: BioMAP Diversity Plus: KF3CT Assay for Interleukin-1 alpha (IL1a) Biomarker Activity (AID 2283070); details: primary human keratinocytes with fibroblasts; actives raise or lower the signal
In short: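 Primary skin co-culture (keratinocytes, foreskin fibroblasts), 24 h exposure; ELISA for IL-1a; bidirectional curve fit vs DMSO.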

[10] = read-out: TIMP metallopeptidase inhibitor 2 (TIMP2), TIMP2 (gene 7077); experiment: BSK_KF3CT_TIMP2: BioMAP Diversity Plus: KF3CT Assay for TIMP metallopeptidase inhibitor 2 (TIMP2) Biomarker Activity (AID 2283071); details: primary human keratinocytes with fibroblasts; actives raise or lower the signal
In short: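 ELISA readout of TIMP-2 in keratinocyte plus foreskin fibroblast co-cultures (human skin primary cells), 24 h post-dose. Gain or loss of signal fitted relative to DMSO.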

[11] = read-out: Transforming growth factor beta 1 (TGFb1), TGFB1 (gene 7040); experiment: BSK_KF3CT_TGFb1: BioMAP Diversity Plus: KF3CT Assay for Transforming growth factor beta 1 (TGFb1) Biomarker Activity (AID 2283072); details: primary human keratinocytes with fibroblasts; actives raise or lower the signal
In short: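 Read-out: ELISA for TGF-b1 in keratinocyte/foreskin fibroblast human skin co-culture, 24 h after dosing; bidirectional curve fit vs DMSO baseline; gain or loss of signal scored.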

[12] = read-out: C-C motif chemokine 2 (Homo sapiens) (UniProt P13500); experiment: BSK_KF3CT_MCP1: BioMAP Diversity Plus: KF3CT Assay for Monocyte Chemoattractant Protein 1 (MCP1/CCL2) Biomarker Activity (AID 2283073); details: primary human keratinocytes with fibroblasts; actives raise or lower the signal
In short: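 Human keratinocyte–foreskin fibroblast co-culture; MCP-1 measured by ELISA 24 h after dosing. Bidirectional fit vs DMSO; cytotoxicity tracked by SRB total protein in parallel cultures.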

[13] = read-out: Matrix Metallopeptidase 9 (MMP9), MMP9 (gene 4318); experiment: BSK_KF3CT_MMP9: BioMAP Diversity Plus: KF3CT Assay for Matrix Metallopeptidase 9 (MMP9) Biomarker Activity (AID 2283074); details: primary human keratinocytes with fibroblasts; actives raise or lower the signal;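 for AC50: MMP9 protein level quantified by ELISA in the co-culture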
In short: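 ELISA read-out of MMP-9 at 24 h post-dosing in a co-culture of human skin keratinocytes and foreskin fibroblasts. Gain or loss of signal was fitted in both directions against DMSO.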

[14] = read-out: urokinase plasminogen activator (uPA), PLAU (gene 5328); experiment: BSK_KF3CT_uPA: BioMAP Diversity Plus: KF3CT Assay for urokinase plasminogen activator (uPA) Biomarker Activity (AID 2283075); details: primary human keratinocytes with fibroblasts; actives raise or lower the signal
In short: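 Skin co-culture (keratinocytes + foreskin fibroblasts), human primary; 24 h post-dose; uPA by ELISA; gain/loss fit vs DMSO baseline.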

CD40, CD40 (gene 958) = experiment: BSK_LPS_CD40: BioMAP Diversity Plus: LPS Assay for CD40 Biomarker Activity (AID 2283076); details: primary human HUVEC with PBMC; actives raise or lower the signal
In short: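 HUVEC plus PBMC co-culture stimulated with LPS; CD40 quantified by ELISA 24 h after compound dosing. Fitting was bidirectional relative to DMSO. SRB staining of parallel cultures flagged overt cytotoxicity.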

[15] = read-out: E-selectin (Homo sapiens) (UniProt P16581); experiment: BSK_LPS_Eselectin: BioMAP Diversity Plus: LPS Assay for Eselectin Biomarker Activity (AID 2283077); details: primary human HUVEC with PBMC; actives raise or lower the signal
In short: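 Human umbilical vein endothelial cells co-cultured with PBMC under LPS stimulation; cell-surface E-selectin measured by ELISA 24 h after dosing. Change in either direction versus DMSO, with SRB total-protein staining in parallel cultures for cytotoxicity.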

[16] = read-out: Interleukin-8 (IL8), CXCL8 (gene 3576); experiment: BSK_LPS_IL8: BioMAP Diversity Plus: LPS Assay for Interleukin-8 (IL8) Biomarker Activity (AID 2283078); details: primary human HUVEC with PBMC; actives raise or lower the signal
In short: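 Human umbilical vein endothelial cells co-cultured with PBMC, LPS-stimulated, exposed to compound for 24 h. IL-8 quantified by ELISA; fitted in both directions against DMSO, with SRB total-protein staining of parallel cultures for cytotoxicity.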

[17] = BSK_LPS_SRB: Viability Assessment in the BioMAP Diversity Plus: LPS Assay (AID 2283079); details: primary human HUVEC with PBMC;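 note: total protein by sulforhodamine B absorbance as a cytotoxicity measure; measured one day after compound addition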
In short: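 Co-culture of human umbilical vein endothelial cells and PBMC, read 24 h after dosing. Total protein by 0.1% SRB staining after 10% TCA fixation, absorbance at 560 nm; bidirectional fit against DMSO.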

[18] = read-out: Interleukin-1 alpha (IL1a), IL1A (gene 3552); experiment: BSK_LPS_IL1a: BioMAP Diversity Plus: LPS Assay for Interleukin-1 alpha (IL1a) Biomarker Activity (AID 2283080); details: primary human HUVEC with PBMC; actives raise or lower the signal
In short: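 Human umbilical vein endothelial cells co-cultured with PBMC and stimulated with LPS; IL-1a measured by ELISA 24 h after dosing. Bidirectional fitting against DMSO; cytotoxicity checked by SRB staining in parallel cultures.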

[19] = read-out: Monocyte Chemoattractant Protein-1 (MCP1), CCL2 (gene 6347); experiment: BSK_LPS_MCP1: BioMAP Diversity Plus: LPS Assay for Monocyte Chemoattractant Protein-1 (MCP1) Biomarker Activity (AID 2283081); details: primary human HUVEC with PBMC; actives raise or lower the signal;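 for AC50: secreted MCP-1 protein quantified by ELISA in culture supernatant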
In short: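 Human umbilical vein endothelial cells co-cultured with PBMC, LPS-stimulated; secreted MCP-1 measured by ELISA 24 h after compound addition. Bidirectional curve fitting against DMSO baseline; SRB total-protein staining in parallel cultures for cytotoxicity.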

Measured: AC50

Sequence of E-selectin (Homo sapiens) (P16581 whole entry, looked up): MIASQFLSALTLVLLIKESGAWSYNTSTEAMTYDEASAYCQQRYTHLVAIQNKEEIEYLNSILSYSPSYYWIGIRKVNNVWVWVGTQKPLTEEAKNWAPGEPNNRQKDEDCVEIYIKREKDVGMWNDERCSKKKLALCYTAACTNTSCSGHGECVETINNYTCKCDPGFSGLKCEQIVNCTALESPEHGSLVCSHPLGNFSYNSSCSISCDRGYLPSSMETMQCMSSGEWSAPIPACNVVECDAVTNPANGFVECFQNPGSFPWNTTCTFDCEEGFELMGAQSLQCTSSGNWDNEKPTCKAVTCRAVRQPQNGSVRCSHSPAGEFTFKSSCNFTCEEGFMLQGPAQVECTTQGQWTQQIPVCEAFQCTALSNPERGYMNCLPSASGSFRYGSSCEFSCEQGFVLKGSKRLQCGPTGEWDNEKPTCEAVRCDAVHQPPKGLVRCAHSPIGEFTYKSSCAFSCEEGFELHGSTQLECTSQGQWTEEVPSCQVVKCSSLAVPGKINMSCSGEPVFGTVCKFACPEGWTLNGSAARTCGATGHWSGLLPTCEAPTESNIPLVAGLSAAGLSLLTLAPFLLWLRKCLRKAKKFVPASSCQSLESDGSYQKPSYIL

C=C(C)C(=O)OCC(CC)(COC(=O)C(=C)C)COC(=O)C(=C)C
active: [1] 33 µM | [2] 34.3 µM | [3] 37.9 µM | [4] 23.4 µM | [5] 16 µM
inactive: all other assays above

CN(C)C(=S)SC(=S)N(C)C
active: [1] 37.8 µM | [2] 34.4 µM | [3] 36.2 µM | [4] 31.2 µM | [5] 19.9 µM | [6] 27.3 µM
inactive: all other assays above

COc1ccc(OC)c(N=Nc2c(O)ccc3ccccc23)c1
inactive: [5] | [6] | [7] | [8] | [12] | [16] | [17]
active: [1] 4.02 µM | [2] 1.93 µM | [3] 14.2 µM | [4] 1.42 µM | [9] 8.38 µM | [10] 7.85 µM | [11] 3.97 µM | [13] 4.27 µM | [14] 7.69 µM | CD40, CD40 (gene 958) 3.84 µM | [15] 20 µM | [18] 6.45 µM | [19] 8.02 µM

From PubChem BioAssay (EPA / NIEHS)
